Data on 13 molecules can be found in paper PMC13494018.

Unmarked numbers belong to inactive results. How the calls were made is not given here.

To fix the notation:
B1: design_609_7ee6ce64-4629-41e8-bcb4-ba0da017284d_2471_dldesign_0_cycle1_af2pred (protein)
chain: MEALKARGDLDVVADQATQIAKLAAEHPELAELGKRAAELAARAKAAQAGDPEETIKKAKELRAERRELVAETKKRLAAL
B2: design_609_7ee6ce64-4629-41e8-bcb4-ba0da017284d_2306_dldesign_0_cycle1_af2pred (protein)
chain: LSENEKLKKAADYTSKAAKLAAEAAKKYKLPPEAVKKAQEAINLLFSSTDKETAEKAVELAKEAAKYMPESVAKKFLELVEKAAEYWS
B3: design_609_7ee6ce64-4629-41e8-bcb4-ba0da017284d_2408_dldesign_0_cycle1_af2pred (protein)
chain: SSAAEEAAKKVEETAKKIKEEGLPEEEAKKLLSEALLLVADHDSPELAERALKAFEELSKYYPGAAKAAKILKRRLEALKKN
B4: design_609_7ee6ce64-4629-41e8-bcb4-ba0da017284d_2027_dldesign_0_cycle1_af2pred (protein)
chain: MTPEELLAKIKELAKKAKEAKDEKEAKKYLEEAKAAAAELKANGTPETAKQASAAVAEAYENYAEAVFKIK
B5: design_609_7ee6ce64-4629-41e8-bcb4-ba0da017284d_2085_dldesign_0_cycle1_af2pred (protein)
chain: LEEKLKELRALAKEAAEKAKEEGATKTANLLLKGVEASPLKAVGYVLVAADLLKASEKLKPWAEKLEKAAEEV
B6: design_609_7ee6ce64-4629-41e8-bcb4-ba0da017284d_2040_dldesign_0_cycle1_af2pred (protein)
chain: EEEEKEKKAKELEKEAVKHREEAFDKIAEGKLEEAKELAEKIRELAKKLEELGEEAKPLADRARKGARAVERLIEAAE
B7: design_609_7ee6ce64-4629-41e8-bcb4-ba0da017284d_2438_dldesign_0_cycle1_af2pred (protein)
chain: MKEEMIKEAKKLMEEGKKKFEEAVKLPASEAAEASKLMHEGHELLTEAAWLAKKAGDEELAKEAKKARKEAVKKGKEAQAASAAA
B8: design_609_7ee6ce64-4629-41e8-bcb4-ba0da017284d_2409_dldesign_0_cycle1_af2pred (protein)
chain: SMEEEELRKKADEVAEKAAKIAEEADPELGKKFRERAEKAKKDPVDAYAYYVAQAAKSGGIILEKLGKEEEGKKLKELGKELEKALEE
B9: design_609_7ee6ce64-4629-41e8-bcb4-ba0da017284d_2287_dldesign_0_cycle1_af2pred (protein)
chain: SDLEATELQIKAARLVAEAKRALAELTPEEGLARAKELFAEAEKAVKAAAKLLSPEAGKALVAALKERSAAILAEAEKAAAA
B10: design_609_7ee6ce64-4629-41e8-bcb4-ba0da017284d_2421_dldesign_0_cycle1_af2pred (protein)
chain: AAKEEVEKKAEEVIKKLKEIGEKDPNAKELTDDLIKTLKKEVEKYKDDPEKAKKAVDKAEKTADSLEEAVKY
B11: design_609_7ee6ce64-4629-41e8-bcb4-ba0da017284d_2235_dldesign_0_cycle1_af2pred (protein)
chain: MKAKEEAEKKVEEVVEKGEKKVEEMKGLTAEEAEKVRNEIILEGQEVAAEAKKVDPEVGKKGFEKFRKVGEKAEKAVEEVK
B12: design_609_7ee6ce64-4629-41e8-bcb4-ba0da017284d_2350_dldesign_0_cycle1_af2pred (protein)
chain: SEKKLKAQKEALKLVEEVAKYAEEDPETAPKFGKEKAEEAYKYALELGLSEEEAEKLRKTTLRLVEAEIRGAKLVAEKRKKALE
B13: design_609_7ee6ce64-4629-41e8-bcb4-ba0da017284d_2406_dldesign_0_cycle1_af2pred (protein)
chain: ETEKKIKYLKEALYYLHLAIESAKLGSPPEAARRFVEIGIKKALEGDEEVGKELEKLLKELSPEEAAEAGAKLVEERIKELE

Chain of VTCN1, Q7Z7D3 (Q7Z7D3 whole entry): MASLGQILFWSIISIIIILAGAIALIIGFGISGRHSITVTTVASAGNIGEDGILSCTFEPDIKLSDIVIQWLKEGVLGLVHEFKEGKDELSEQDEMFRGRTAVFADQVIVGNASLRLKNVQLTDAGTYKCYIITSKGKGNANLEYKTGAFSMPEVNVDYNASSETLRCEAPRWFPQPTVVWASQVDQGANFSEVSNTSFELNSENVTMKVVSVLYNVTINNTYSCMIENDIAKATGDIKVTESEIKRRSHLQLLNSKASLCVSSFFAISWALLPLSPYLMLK

This assay concerns the target VTCN1, Q7Z7D3.
With B1, the “binding in a display sort” value is “not found”.
As to B2, the “binding in a display sort” value is “not found”.
Regarding B3, the “binding in a display sort” value is “not found”.
The value for B4 was “not found”; that for B5 was “not found”; that for B6 was “not found”.
With B7, the “binding in a display sort” value was “not found”.
Turning to B8, the “binding in a display sort” value was “not found”.
As for B9, the “binding in a display sort” value is “not found”.
As for B10, the “binding in a display sort” value was “not found”.
As for B11, the “binding in a display sort” value was “not found”.
For the molecule B12, the “binding in a display sort” value was “not found”.
As to B13, the “binding in a display sort” value was “not found”.
